About 83,000 compounds went through this panel and 20% of them were active in at least one assay; those are over-represented in the sample as a whole.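 Method: cells in 96-well plates; compound added at one concentration; 48 h incubation; percent growth measured; values under 10 scored active.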 The source made the active and inactive calls.
These compounds were tested on HL-60(TB) leukemia (assay: NCI-60 one-dose screen, 48 h (100 = growth as untreated, 0 = no growth, -100 = all killed)). Details: 10 µM unless noted.

| Structure (SMILES) | growth |
| --- | --- |
| N#Cc1c(-c2ccc(F)cc2)nc(SCc2ccc(F)cc2)nc1N1CCNCC1 | -7.81% (active) |
| O=C(N/N=C/c1ccc(-c2ccc(O)cc2)s1)c1[nH]c2ccc(Br)cc2c1-c1ccccc1 | -12.4% (active) |
| COc1ccc(C(=O)NNC(=O)CSc2nc3sc4c(c3c(=O)n2-c2ccc(Cl)cc2)CCCC4)cc1 | 64.5% (inactive) |
| Cc1nn(-c2ccccc2)c2ncn(CC(=O)N/N=C/c3ccccc3O)c(=O)c12 | 6.2% (active) |
| Cc1ccc(C(C)C)cc1Oc1cccc(-c2c(-c3ccc(C(F)(F)F)cc3)ncn2C2CCNCC2)n1 | -83.1% (active) |
| O=C(N/N=C/c1c[nH]c2ccccc12)Nc1ccc(F)c(Cl)c1 | 15.9% (inactive) |
| N#Cc1ccc(-c2nn(-c3ccc(C(=O)O)cc3)cc2CNc2cc(Cl)cc(Cl)c2)cc1 | 29.5% (inactive) |
| COC(=O)CNC(=O)COc1c(OC)c(OC)cc2oc(-c3cccc(C(=O)Nc4ccc(Cl)cc4)c3)cc(=O)c12 | 101% (inactive) |
| Cc1cc(C)nc(NS(=O)(=O)c2ccc(N/C(N)=N/c3nccc(-c4ccccc4)n3)cc2)n1 | -25.8% (active) |
| COc1c(F)ccc(C(=O)Nc2ccc3nc(NC(=O)C4CCCN(S(=O)(=O)c5ccc(C(F)(F)F)cc5)C4)sc3c2)c1F (stereo not given) | 101% (inactive) |
| C[C@@H](Nc1c(C#N)cnc2ccc(-c3cnc4[nH]ncc4c3)cc12)c1ccccc1 | 35.2% (inactive) |
| Cc1cc(C(F)(F)F)ccc1C(=O)Nc1sc2c(c1C#N)CCC(=O)C2 | -14.5% (active) |
| Cc1ccc(CSc2nc(-c3ccc(F)cc3)c(C#N)c(=O)[nH]2)cc1 | 56.6% (inactive) |
| COc1cc2oc(-c3cccc(C(=O)Nc4ccc(Cl)cc4)c3)cc(=O)c2c(OCCNC(=O)[C@@H](N)CO)c1OC | -29.2% (active) |
| COc1ccc(C(=O)/C=C/c2ccc(OCc3ccc(F)cc3)c(OC)c2)cc1OC | -5.63% (active) |
| O=C(c1cc2cc(OCCCN3CCC3)ccc2[nH]1)N1C[C@@H](CCl)c2c1cc(OCc1ccccc1)c1ccccc21 | -33.7% (active) |
| O=C(CSc1nnc(-c2c[nH]c3ccccc23)n1-c1ccccc1)Nc1ccc(C(=O)/C=C/c2ccc(Br)cc2)cc1 | 83.2% (inactive) |
| CN(C)c1nc(NCCNS(=O)(=O)c2ccc(C(=O)/C=C/c3ccccc3)cc2)nc(Nc2ccc(F)cc2)n1 | 14% (inactive) |
| CCCSc1nnc(-c2sc3nc4ccccc4n3c2C)o1 | 94% (inactive) |
| CN1CCN(/C(=N\c2sc(-c3ccccc3)nc2-c2ccccc2)c2ccccc2)CC1 | 62.9% (inactive) |

| Structure (SMILES) | growth |
| --- | --- |
| COc1cccc2nc(Nc3ccc(F)c(NC(=O)c4ccc(CN5CCN(C)CC5)c(C(F)(F)F)c4)c3)ccc12 | -73.1% (active) |
| Cc1ccc2c(c1)nc(-c1ccccc1)n2CC(=O)N=Nc1c(O)[nH]c2ccc(Cl)cc12 | 46.2% (inactive) |
| CCCn1c(=O)c2[nH]c(-c3ccc(OCc4nc5ccc(C(F)(F)F)cc5[nH]4)cc3)nc2n(CCC)c1=O | 55.9% (inactive) |
| COc1ccc(C(=O)COc2ccc(NC(=O)Nc3ccccc3)cc2)cc1 | 91.6% (inactive) |
| CCOC(=O)N/C(=C1/OCCN1C)[P+](c1ccccc1)(c1ccccc1)c1ccccc1 | 29.9% (inactive) |
| O=C(NN1C(=O)/C(=C/C=C/c2ccc([N+](=O)[O-])o2)SC1=S)c1ccc(Cl)cc1 | -7.52% (active) |
| O=C1Nc2ccc(F)cc2/C1=C/c1cccc(OCc2ccccc2)c1 | -17.4% (active) |
| O=C(CSc1nnc(-c2ccc(-c3nc4ccccc4[nH]3)cc2)o1)Nc1ccc(Cl)cc1 | 37.6% (inactive) |
| O=C(CSc1nnc(-c2ccc3nc(-c4ccc(Cl)cc4)[nH]c3c2)o1)Nc1ccc(Cl)cc1 | -20.9% (active) |
| C=C1CC[C@@H]2[C@]3(C)COC(c4cn[nH]c4-c4cccc(Br)c4)O[C@@H]3CC[C@@]2(C)[C@@H]1C/C=C1/C(=O)OCC1O (stereo not given in full) | -16.3% (active) |
| Cn1cc(-c2cc3nc(-c4c[nH]c5ccc(Br)cc45)cc(N)n3n2)c2ccccc21 | -45.3% (active) |
| CCCCCCCOc1ccc(S(=O)(=O)Nc2ccc(C)c(F)c2C(=O)O)cc1 | 89.8% (inactive) |
| CC(C)CSc1nc(NCCc2c[nH]c3ccccc23)c(C#N)c(-c2ccccc2)n1 | 60.7% (inactive) |
| O=C(c1ccc(Cl)cc1)c1ccc(OCCCN2CCN(c3ccncc3)CC2)cc1 | -3.36% (active) |
| COc1cc(C2CC(c3cc(OC)c(OC)c(OC)c3)=NN2c2ccccc2)ccc1OCc1ccc(C)cc1 (stereo not given) | 101% (inactive) |
| Cn1cc(-c2cc3nc(-c4c[nH]c5ccccc45)cc(N)n3n2)c2ccccc21 | -41.2% (active) |
| COC(=O)c1c(C(=O)OC)c2ccc3c4ccccc4ccc3n2c1C(=O)OC | 111% (inactive) |
| Cc1ccc(S(=O)(=O)N2CCN(S(=O)(=O)c3oc(-c4ccccc4)nc3C#N)CC2)cc1 | 69.4% (inactive) |
| Cc1ccc(C(=O)Nc2cc(-n3cnc(F)c3)cc(C(F)(F)F)c2)cc1C#Cc1cnc2cccnn12 | 23.5% (inactive) |
| COc1ccc(C(=O)c2cc(C(C)=O)c3c(C)cc(C)cn23)cc1 | 78% (inactive) |
